In PubChem BioAssay AID686978 (National Center for Advancing Translational Sciences (NCATS), 2013):
Values joined by “and” are separate entries in the source; they are usually repeats but may differ in a detail not shown here. Equal entries are not always repeated. The campaign covered roughly 420,000 compounds. About 64,000 (15%) were called active. Inconclusive results (about 27%) are left out. Only a sample is shown. Values without a mark were called inactive. Calls come from the whole dose curve; as a rule, active = well fitted inhibition curve with a large enough effect; inconclusive = small, poorly fitted or top-dose-only effect; inactive = flat fitted curve, though single readings scatter.

Assay: qHTS for Inhibitors of human tyrosyl-DNA phosphodiesterase 1 (TDP1): qHTS in cells in absence of CPT; note: nearly all actives have a fitted effect of over 55% in size
Details: DT40 Tdp1-/- hTDP1 cells, no CPT, ATP luminescence, 48 h; activity change, negative = growth inhibition: at 46.2 µM (top of the series)
In short: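 Growth kinetics read by CellTiter-Glo luminescence after ≥48 hr at 37 °C. Cells: DT40 Tdp1-/- stably carrying human TDP1, 400 per well, compound exposure in the absence of CPT (DMSO vehicle).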
% is set by controls: 0 for no effect and ±100 for the full control effect; potency is the fitted concentration of half-maximal effect.

SMILES | activity change, negative = growth inhibition [%] | Potency
c1coc(CNc2ncnc3ccccc23)c1 | – | 12.6 µM (active) and 5.17 µM (active)
CCOC(=O)CNC(=O)c1cc2c(=O)n3cccc(C)c3nc2s1 | -11.8 | –
O=C(Cc1ccccc1)NCC1OCCc2ccccc21 (stereo not given) | -8.35 | –
Cc1ccc(OCC(=O)Nc2ccc(NC(=O)c3cccs3)cc2)c(C)c1 | -29.3 | –
O=c1oc2ccccc2c(=O)c2ccccc12 | -0.558 | –
CC(=O)N1c2ccc(S(=O)(=O)N3CCCC(C(=O)Nc4cccc(F)c4)C3)cc2CC1C (stereo not given) | – | 29.1 µM (active)
CCN(CC)CCN1C(=O)C2C(C(=O)Nc3ccc(Br)cc3)C3C=CC2(O3)C1C(=O)NC1CCCCC1 (stereo not given) | 4.87 | –
CCCNC(=O)C1(C)CCN(Cc2csc(-c3ccc(Cl)cc3)n2)C1 (stereo not given) | – | 16.4 µM (active)
Cc1cccc(C(=O)NCC(=O)OCC(=O)N2CC3(C)CC2CC(C)(C)C3)c1 (stereo not given) | 2.52 | –
O=C(CN1CCN(C(=O)c2cccc(F)c2)CC1)Nc1ccccc1F | 14.6 | –
COc1ccc(C2CC(c3cccs3)Nc3nnnn32)cc1 (stereo not given) | -13.6 | –
Cc1ccccc1CSCCNC(=O)C1CCN(S(=O)(=O)Cc2ccccc2)CC1 | 1.55 | –
CCCc1c(-c2ccccc2F)ncn1Cc1ccccc1OC | – | 1.16 µM (active)
COc1ccc(/C=C(/NC(=O)c2ccco2)C(=O)Nc2ccc(C(C)=O)cc2)cc1 | -8.62 | –
CC1Cc2[nH][nH]c(=O)c2C(C2CCCC2)O1 (stereo not given) | -27.8 | –
Cc1ccnc(N2CCC(C(=O)NC3CCCCCC3)CC2)n1 | -5.99 | –
N#CCSc1ccccc1NC(=O)CN1C(=O)NC(CCc2ccccc2)C1=O (stereo not given) | -11.9 | –
Cc1c(S(=O)(=O)NC(C)c2ccccc2)c(=O)n(C)c(=O)n1C (stereo not given) | -1.62 | –
OCC1(CCc2ccccc2)CCN(Cc2ccc3nsnc3c2)CC1 | -29.8 | –
COc1ccccc1C(=O)NNC(=O)c1ccc(NC(=O)c2ccccc2)cc1 | – | inactive
COc1ccc(N2CCN(C(=O)CCc3nc(-c4ccc(C)cc4)no3)CC2)cc1 | -22.3 | –
CSCCC(NC(N)=O)C(=O)N(C)CC(=O)Nc1ccc(C)cc1 (stereo not given) | -6.89 | –

SMILES | activity change, negative = growth inhibition [%] | Potency
Cn1cc(S(=O)(=O)Nc2ccc(Cl)cc2Cl)c(=O)n(C)c1=O | -8.43 | –
O=C(Nc1ccc(S(=O)(=O)N2CCOCC2)cc1)C1CCN(S(=O)(=O)c2ccc(Cl)cc2)CC1 | – | 10.3 µM (active)
COc1ccc(C)cc1N1C(=O)[C@@H]2C[C@H]1CN2Cc1cccc(OC)c1O | -29.5 | –
O=S(=O)(Nc1ncccn1)c1ccc(NS(=O)(=O)c2cccc(Cl)c2Cl)cc1 | -12.9 | –
Cc1ccccc1NC(=O)c1c(NC(=O)c2ccccc2F)sc2c1CCC(C)C2 (stereo not given) | -5.64 | –
Cc1ccc(-c2cc(C(=O)Nc3nn[nH]n3)c3ccccc3n2)c(C)c1 | 1.44 | –
C#CCOCCOCCOCCNc1nc(N2CCN(C(=O)C([C@@H](C)CC)n3cc(C(N)COC(=O)C(F)(F)F)nn3)CC2)nc(N2CCN(C(=O)[C@H](Cc3ccc(O)cc3)n3cc(C(N)[C@H](C)CC)nn3)CC2)n1 (stereo not given in full) | 7.42 | –
CCc1ccc(-c2nnn(Cc3nn[nH]n3)n2)cc1 | -0.357 | –
CC1(C(=O)NCc2ccc(F)c(F)c2)Cc2c(-c3ccc4c(c3)OCO4)ccnc2O1 (stereo not given) | – | 2.91 µM (active)
CN(C)S(=O)(=O)c1cc(NC(=O)CN2C(=O)NC3(CCCc4ccccc43)C2=O)ccc1Cl (stereo not given) | – | 14.6 µM (active)
CC(C)c1ccc(NC(=O)NC2CCCCC2)cc1 | – | 20.6 µM (active)
CCOC(=O)c1nnn(CC(=O)NC(=O)Nc2ccccc2F)c1C(=O)OCC | -18.3 | –
CCc1ccc(N2C(=O)CN(S(=O)(=O)CC)CC2(C)C(=O)NC2CCCCC2)cc1 (stereo not given) | -19.8 | –
CCOC(=O)C1CCCN(C(=O)c2cccc3ccccc23)CC1 (stereo not given) | -29.7 | –
O=c1[nH]c2ccccc2n2c(-c3ccccc3)nnc12 | – | 18.4 µM (active) and 11.2 µM (active)
CC1=CC2=NC(=O)CC(C)(C(=O)N(CC(=O)NC(C)(C)C)Cc3ccccc3)N2C=C1 (stereo not given) | – | inactive
CN(C)CCSc1nc(N)c2c3c(sc2n1)COC(C)(C)C3 | -19.5 | –
COCCn1c(CN(Cc2ccccc2)Cc2ccccc2)nc2c1c(=O)n(C)c(=O)n2C | – | 25.9 µM (active)
Oc1ccccc1-c1nc(/C=C/c2ccc(F)cc2)no1 | -29.4 | –
S=C(NCc1ccco1)Nc1ccc2c(c1)OCCO2 | -15.8 | –
COc1ccccc1N1CC(C(=O)NCCN2C(=O)S/C(=C\c3cccnc3)C2=O)CC1=O (stereo not given) | -19.7 | –
COc1ccccc1N1CC(C(=O)Nc2ccc(S(=O)(=O)N3CCOCC3)cc2)CC1=O (stereo not given) | 11.5 | –

SMILES | activity change, negative = growth inhibition [%] | Potency
Cc1cccnc1C(NC(=O)C1CCN(Cc2ccc(Cl)c(Cl)c2)CC1)c1ccc(Cl)cc1 (stereo not given) | – | 4.61 µM (active)
COc1ccc(OC)c(-n2nnc(-c3nc(-c4cc(OC)c(OC)c(OC)c4)no3)c2C)c1 | -28.3 | –
Fc1ccccc1/C=N/n1c(-c2cccnc2)n[nH]c1=S | -23.5 | –
Cc1cc(NCc2cccnc2)no1 | -4.16 | –
COc1ccc(CCNC(=O)Nc2ccc3c(c2)c(=O)n(C)n3C)cc1OC | -3.91 | –
COC(=O)CSc1nnc(-c2cccnc2)o1 | -7.69 | –
NC(=O)Cn1nc([N+](=O)[O-])nc1Oc1ccc(Br)cc1 | 11.7 | –
C=CCOc1ccc(C(=O)Nc2ccccc2C(=O)N2CCCC2)cc1 | -21 | –
CCCC(C)C(=O)OCC(=O)Nc1c(Br)cc(C)cc1Br (stereo not given) | 5.92 | –
C=CCSc1ccc(S(=O)(=O)N2CCN(C)CC2)cn1 | -4.94 | –
CCOc1ccc(NS(=O)(=O)c2ccc(OCC(=O)NCCCOC)cc2)cc1 | -13 | –
O=C(Nc1ccccc1F)c1ccc(S(=O)(=O)N2CCCCCC2)cc1 | -23 | –
CCOC(=O)c1cc2cc(-c3c(C(=O)OCC)oc4cc(O)cc(O)c4c3=O)ccc2o1 | – | 23.1 µM (active)
NC(=O)NC(=O)C(OC(=O)CCNS(=O)(=O)c1ccccc1)c1ccccc1 (stereo not given) | 2.11 | –
CC(C)c1nnc(NC(=O)CCC(=O)N2CCN(c3cccc(Cl)c3)CC2)s1 | -22.7 | –
Cc1nn(C)c(Oc2ccc(Cl)cc2)c1C=O | -24.7 | –
CC(C)Cc1nn2c(=O)cc(O)nc2s1 | -4.21 | –
O=C(NOCc1ccccc1)c1cccc([N+](=O)[O-])c1 | -4.33 | –
O=C(O)CC1S/C(=N\N=C/c2ccccc2O)N(c2ccc(O)cc2)C1=O (stereo not given) | -0.385 | –
Cc1ccc(-c2noc(CCC(N)=O)n2)cc1 | -15.8 | –
Cc1ccn2c(Nc3ccc4c(c3)OCCO4)c(-c3ccc(C)s3)nc2c1 | -9.21 | –
CC(=O)Nc1ccc(OCC(=O)NCc2ccc(C)cc2)cc1 | 11.6 | –

SMILES | activity change, negative = growth inhibition [%] | Potency
COc1ccc2c(c1)CCC/C2=N\OC(=O)c1ccccc1F | -24.6 | –
O=C(Cn1nnc(-c2ccc3c(c2)OCO3)n1)NCc1ccco1 | -1.69 | –
COC(=O)c1cccc(C(=O)N2CCC(CCC(=O)NCc3ccc(F)cc3)CC2)c1 | -6.05 | –
O=C(O)c1ccc2c(c1)C(=O)N(NC(=O)c1ccc(O)cc1)C2=O | -0.75 | –
O=C(O)c1cccc(S(=O)(=O)N2CC=C(c3ccccc3)CC2)c1 | 5.52 | –
COc1ccccc1OCC(=O)Nc1ccccc1C(=O)NC1CC1 | -5.65 | –
CCN1N=C(c2ccccc2)CCC1=O | 0.898 | –
c1ccc2cc(OCCN3CCCC3)ccc2c1 | -9.25 | –
O=C(c1cc2ccccc2o1)N1CCN(c2cccc(C(F)(F)F)c2)CC1 | -21.2 | –
COc1ccc(N2C(=O)C3CCCN3C2c2cccs2)cc1 (stereo not given) | -5.08 | –
CCOC(=O)C1(CC2CCCCO2)CCN(Cc2nc(-c3cccs3)oc2C)CC1 (stereo not given) | – | 16.4 µM (active)
O=C(O)CCC(=O)Nc1nc2ccc([N+](=O)[O-])cc2s1 | 4.77 | –
CCOc1ccc(S(=O)(=O)N(CC(=O)NCC(F)(F)F)Cc2ccco2)cc1 | -22.4 | –
CCN(CC(=O)NCc1cccs1)C(=O)c1cccc(S(=O)(=O)Nc2ccccc2OC)c1 | -11.2 | –
O=C(CSc1nc2ccccc2nc1Cc1ccccc1)N1CCCCC1 | – | 18.4 µM (active)
O=C(Nc1ccc(Br)cn1)c1ccc([N+](=O)[O-])cc1Cl | -27.6 | –
COC(=O)[C@H](C(C)C)n1c(C)c(C(C)=O)c(C(C)=O)c1C | -4.99 | –
CC1=CC(=C(C#N)c2nc3ccccc3s2)C=C(C)N1c1ccc(F)cc1F | – | 18.4 µM (active)
CCC(=O)Nc1nc(OC)cc(OC)n1 | -21.4 | –
O=S(=O)(NC1CCCC1)c1ccc(-n2cnnn2)cc1 | -14.2 | –
NC(=O)C1CCN(C(=O)c2ccc3c(=O)n(Cc4cccc(Br)c4)c(=S)[nH]c3c2)CC1 | -19.8 | –
N#Cc1ccc(CSc2nnc3ccccn23)cc1 | -2.49 | –

SMILES | activity change, negative = growth inhibition [%] | Potency
CCc1c(O)cc2n(c1=O)-c1ccccc1C2(C)C | -23.2 | –
O=C(NC1CCCCC1)c1cc([N+](=O)[O-])ccc1N1CCOCC1 | -26.5 | –
CCOC(=O)c1nn(-c2ccccc2F)c2nc(Nc3ccccc3)cc(=O)n12 | -26.7 | –
CN=C(c1ccccc1)c1c(C)cccc1C | -12.2 | –
O=C(COc1ccccc1Cl)Nn1cnnc1 | 0.711 | –
COc1ccc(N2C(=O)CC(SC(C)C)C2=O)cc1 (stereo not given) | 9.41 | –
Cc1ccc(C(=O)NC(=S)Nc2ccc(N3CCOCC3)cc2)cc1 | – | 29.1 µM (active)
Cc1cc(C)nc(-n2nc(C)cc2NC(=O)c2ccc(F)cc2F)n1 | – | 6.51 µM (active)
Cc1cc(NC(=O)CSc2nnnn2-c2ccc(F)cc2)no1 | -0.549 | –
CCOC(=O)c1cnc2c(C)cc(C)cc2c1Nc1ccc(N2CCOCC2)cc1 | – | 5.8 µM (active)
Cc1ccc(N2C(=O)C(Cc3ccccc3)NC2=S)cc1 (stereo not given) | -9.36 | –
Cc1ccccc1OCC(=O)NNC(=O)c1cc(S(=O)(=O)N(C)C)ccc1N1CCCC1 | -22.5 | –
Oc1cccc2ccc(/C=C/c3ccc(Br)s3)nc12 | – | 0.082 µM (active)
CCOC(=O)/C(=C\c1ccc([N+](=O)[O-])cc1)C(=O)c1cc(C(C)=O)c(Nc2ccccc2)s1 | – | 0.731 µM (active)
COc1cc(C)c(S(=O)(=O)N2CCOCC2)c(C)c1C | -15.2 | –
CC[C@]12c3[nH]c4ccc(Cl)cc4c3CCN1C(=O)[C@@H](CC(=O)NCCN1CCOCC1)C[C@@H]2C(=O)N1CCN(C(=O)C2CC2)CC1 | -1.26 | –
O=C1CCC(C(=O)Nc2ccc(OC(F)F)cc2)N1 (stereo not given) | -6.43 | –
COC(=O)c1ccc(CSc2nc3cc(Cl)ccc3o2)cc1 | -11.2 | –
COc1ccc(C2=NOC(C(=O)NCc3ccco3)C2)cc1OC (stereo not given) | – | 2.59 µM (active)
CN(NC(=O)c1ccccc1)c1nc2ccccc2nc1C(F)(F)F | – | 7.31 µM (active)
O=C(CN1C(=O)c2ccccc2S1(=O)=O)N1CCc2ccccc21 | -1.33 | –
Cc1cccc(NC(=O)COC(=O)CCc2ccccc2)c1C | -0.618 | –
